Results published in PubChem BioAssay (NCATS).
Results filed as inconclusive are left out. Activity calls are given as the source filed them. The call rests on the fitted dose curve; in most records, active means well fitted curve in the direction sought with a large enough effect; inconclusive means small, poorly fitted or top-dose-only effect, or another doubt; inactive means no such curve, though single readings can be large; an effect the other way counts as inactive or inconclusive.

Experiments:
[1] = Cellular Toxicity (caspase-3) Renal Proximal Tubule (AID 667); conditions: renal proximal tubule cells, primary cells freshly taken from rat; Potency: caspase-3 activation; series mostly up to 91.7 µM;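 further: cells exposed to compound for 16 hours at 37 °C before detection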
Method in brief: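 AC50 derived by standard Hill fit of concentration-response data, normalized between DMSO basal and 10 uM staurosporine as 100% stimulation. Cells: primary rat kidney proximal tubule, 16 h treatment at 37 °C.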

[2] = Cell Viability - LYMP2-001 (AID 921); conditions: LYMP2-001 lymphoblastoid cell viability; series mostly up to 92.2 µM;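 further: cells exposed to compound for 24 h at 37 °C; nearly all actives have a fitted effect of over 70% in size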
Method in brief: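 Steps: seed 2500 lymphoblastoid cells/well; 5 hr, 37 C; add compound; 24 hr, 37 C; CellTiter-Glo reagent, 30 min room temperature; read luminescence. Concentration-response modeled by Hill equation for AC50.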

[3] = MultiTox-Fluor Cytotoxicity Assay - LYMP1-001 - Dead Cells (AID 946); conditions: LYMP1-001 lymphoblastoid cells, dead-cell protease fluorescence; series mostly up to 92.2 µM
Method in brief: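 AC50 from Hill fit of concentration-response; data normalized to DMSO (basal) and 15 uM tetraoctylammonium bromide (100%). LYMP1-001 lymphoblastoid cells, 2500/well, 16 hr compound at 37 C; dead-cell protease fluorescence, Ex/Em 485/520.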

[4] = Cell Viability - LYMP1-002 - Assay at 16 hr (AID 948); conditions: LYMP1-002 lymphoblastoid cell viability; series mostly up to 92.2 µM
Method in brief: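 Seed 2500 LYMP1-002 cells per well in complete medium and hold 5 hr at 37 C. Add compound across a concentration series and incubate 16 hr at 37 C. Add CellTiter-Glo, wait 30 min at room temperature, read luminescence.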

[5] = MultiTox-Fluor Cytotoxicity Assay - LYMP1-002 - Live Cells (AID 955); conditions: LYMP1-002 lymphoblastoid live-cell protease fluorescence viability; series mostly up to 46.1 µM;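 further: cells exposed to compound for 16 hours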
Method in brief: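 In this qHTS viability format, lymphoblastoid cells (LYMP1-002, human) received compound for 16 hr at 37 C. Fluorogenic GF-AFC cleavage by viable cells was detected at 405/510 nm after 1 h at room temperature.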

[6] = MultiTox-Fluor Cytotoxicity Assay - LYMP1-002 - Dead Cells (AID 960); conditions: LYMP1-002 lymphoblastoid cells, dead-cell protease fluorescence; series mostly up to 46.1 µM; further: nearly all actives have a fitted effect of over 60% in size
Method in brief: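 Concentration-dependent increases in membrane-leaked protease activity are quantified in LYMP1-002 cells after 16 hr treatment; values are normalized against DMSO and tetraoctylammonium bromide (15 uM) controls and AC50 derived by Hill modeling.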

[7] = MultiTox-Fluor Cytotoxicity Assay - LYMP1-003 - Dead Cells (AID 961); conditions: LYMP1-003 lymphoblastoid cells, dead-cell protease fluorescence; series mostly up to 92.2 µM; further: nearly all actives have a fitted effect of over 70% in size
Method in brief: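 Human lymphoblastoid LYMP1-003 cells (2500/well) were treated with compounds for 16 hr at 37 C in complete medium. Dead-cell protease release was read by bis-AAF-R110 fluorescence (Ex/Em 485/520). AC50 came from Hill fits, normalized to DMSO and 15 uM tetraoctylammonium bromide.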

[8] = MultiTox-Fluor Cytotoxicity Assay - LYMP1-003 - Live Cells (AID 962); conditions: LYMP1-003 lymphoblastoid cells, MultiTox-Fluor live-cell protease fluorescence; series mostly up to 92.2 µM;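 further: cells exposed to compound for 16 hours at 37 °C; cytotoxic hits lower the live-cell protease signal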
Method in brief: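 Human lymphoblastoid line LYMP1-003 in complete culture medium, treated 16 hr with titrated compounds. Viable cells quantified via cell-permeant GF-AFC substrate fluorescence; AC50 derived by Hill fitting.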

[9] = Cell Viability - LYMP1-003 - Assay at 24 hr (AID 963); conditions: LYMP1-003 lymphoblastoid cell viability; series mostly up to 92.2 µM
Method in brief: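 The lymphoblastoid line was treated with titrated compounds for 24 hours, and viable cell number estimated from luciferase-based ATP luminescence.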

[10] = Cell Viability - LYMP1-003 - Assay at 40 hr (AID 964); conditions: LYMP1-003 lymphoblastoid viability; series mostly up to 92.2 µM; further: nearly all actives have a fitted effect of over 60% in size
Method in brief: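 Acute toxicity is scored as a concentration-dependent loss of intracellular ATP in LYMP1-003 cells (2500/well, complete medium) after 40 hr at 37 C, measured by CellTiter-Glo luminescence; AC50 values derive from standard Hill modelling.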

[11] = Cell Viability - LYMP2-003 (AID 965); conditions: LYMP2-003 lymphoblastoid cell viability; series mostly up to 92.2 µM;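 further: cells exposed to compounds for 24 h before reading; nearly all actives have a fitted effect of over 50% in size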
Method in brief: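 Seed 2500 lymphoblastoid cells/well; incubate 5 hr, 37 C; add compounds; incubate 24 hr, 37 C; add CellTiter-Glo, 30 min RT; read luminescence. AC50 from Hill fit.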

[12] = Cell Viability - LYMP2-004 (AID 966); conditions: LYMP2-004 lymphoblastoid cell viability, qHTS; series mostly up to 92.2 µM; further: nearly all actives have a fitted effect of over 65% in size
Method in brief: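 Viable-cell number estimated from ATP luminescence (CellTiter-Glo) in 2500 human lymphoblastoid cells/well after 24 hr at 37 C with compound. AC50 fitted to the standard Hill equation.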

[13] = Cell Viability - LYMP2-005 (AID 967); conditions: LYMP2-005 lymphoblastoid cell viability; series mostly up to 92.2 µM;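 further: cells exposed to compound for 24 h at 37 °C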
Method in brief: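 Acute cytotoxicity is scored as a concentration-dependent drop in intracellular ATP in human lymphoblastoid LYMP2-005 cells after 24 h compound treatment. ATP is quantified by luciferase luminescence, and AC50 is derived by Hill-equation modelling.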

[14] = Cell Viability - LYMP2-009 (AID 968); conditions: LYMP2-009 lymphoblastoid cell viability; series mostly up to 92.2 µM;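 further: cells exposed to compound for 24 h at 37 °C; nearly all actives have a fitted effect of over 55% in size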
[15] = Cell Viability - LYMP2-011 (AID 969); conditions: LYMP2-011 lymphoblastoid cells viability; series mostly up to 92.2 µM; further: nearly all actives have a fitted effect of over 60% in size
Method in brief: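 Cells seeded at 2500 per well rest 5 hr before compound addition, then incubate 24 hr at 37 C. CellTiter-Glo reagent is added for 30 min at room temperature before luminescence detection.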

[16] = Cell Viability - LYMP2-013 (AID 970); conditions: LYMP2-013 lymphoblastoid cells viability; series mostly up to 92.2 µM;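 further: cells exposed to compound for 24 h at 37 °C; nearly all actives have a fitted effect of over 55% in size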
Method in brief: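 In complete culture medium, human lymphoblastoid cells were dosed for 24 hr at 37 C, with tetraoctylammonium bromide (6.4pM to 92 uM) as positive control. Viability reflects luciferase-based ATP signal; AC50 derived from concentration-response curves.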

[17] = Cell Viability - LYMP2-015 (AID 971); conditions: LYMP2-015 lymphoblastoid cell viability; series mostly up to 92.2 µM; further: nearly all actives have a fitted effect of over 55% in size
Method in brief: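 AC50 values reflect Hill-model fits of ATP-based luminescence (CellTiter-Glo) from a human lymphoblastoid line, 2500 cells/well, treated 24 hr at 37 C.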

[18] = Cell Viability - LYMP2-017 (AID 972); conditions: LYMP2-017 lymphoblastoid cell viability; series mostly up to 92.2 µM;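 further: cells exposed to compound for 24 hours at 37 °C; nearly all actives have a fitted effect of over 55% in size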
Method in brief: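 In this qHTS format, lymphoblastoid cells in complete medium receive test compound for a day at 37 C before ATP content is quantified by luciferase luminescence. Reported AC50 figures come from standard Hill-equation curve fitting.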

[19] = Cell Viability - LYMP2-019 (AID 973); conditions: LYMP2-019 lymphoblastoid cell line viability; series mostly up to 92.2 µM
Method in brief: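 AC50 values come from Hill-equation modelling of qHTS concentration-response curves, where viability is measured as luciferase-based ATP luminescence in the lymphoblastoid line after 24 hr compound exposure in complete culture medium.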

[20] = Cell Viability - LYMP2-021 (AID 974); conditions: LYMP2-021 lymphoblastoid cells viability; series mostly up to 92.2 µM
Method in brief: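 In qHTS format, compounds are tested against 2500 lymphoblastoid cells per well for 24 h; viable cell number is inferred from ATP-driven luciferase light, and Hill-equation fitting yields AC50 values.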

[21] = Cell Viability - LYMP2-023 (AID 975); conditions: LYMP2-023 lymphoblastoid cell viability; series mostly up to 92.2 µM
Method in brief: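 In this qHTS, ATP-based luciferase luminescence (CellTiter-Glo) is quantified in human lymphoblastoid cells after 24 hr compound treatment at 37 C; tetraoctylammonium bromide serves as positive control. Concentration-response curves are Hill-fitted to give AC50.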

[22] = Cell Viability - LYMP2-025 (AID 976); conditions: LYMP2-025 lymphoblastoid cell viability; series mostly up to 92.2 µM;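 further: cells exposed to compound for 24 h at 37 °C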
Method in brief: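 Luminescent ATP readout after 24 hr treatment of a human lymphoblastoid line (LYMP2-025, 2500 cells/well, 37 C). Reagent developed 30 min at room temperature; AC50 fitted with the Hill equation.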

Measured: Potency

CCOC(=O)C1OC1c1ccccc1 (configuration not stated)
inactive: [1] | [2] | [3] | [4] | [5] | [6] | [7] | [8] | [9] | [10] | [11] | [12] | [13] | [14] | [15] | [16] | [17] | [18] | [19] | [20] | [21] | [22]
